Results with a measured potency or affinity are listed apart. A number with no mark means an inactive call.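 How the source made its calls: active means viability loss with fitted half-maximal dose at most ten times the highest valid dose tested; inconclusive means flat viability loss between 30 and 70%, or poor curve fit; inactive means the rest, including flat curves or rising signal.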
Assay: cytotoxicity in BJeH fibroblasts, dose response, counter-screen for Ras selective lethality project, BJeH cells, dry powder (AID 493054)
Conditions: Alamar Blue fluorescence, 48 h; series mostly up to 45 µM; activity change, negative = viability loss: at the top concentration

Structure (SMILES) | activity change, negative = viability loss
CCC(=O)N(c1ccc(OC)c(Cl)c1)C(C(=O)NCCc1ccccc1)c1cccs1 (centres undefined) | 1.23%
COCC(=O)N(c1ccc(OC)c(Cl)c1)C(C(=O)NCCc1ccccc1)c1cccs1 (centres undefined) | -1.47%
COc1ccc(N(C(=O)CO)C(C(=O)NCCc2ccccc2)c2cccs2)cc1Cl (centres undefined) | 4.07%
O=C(c1[nH]ncc1[N+](=O)[O-])N1CCN(C(c2ccccc2)c2ccccc2)CC1 | 8.38%

Source: PubChem BioAssay AID493054 (Broad Institute, 2011)
